# In the library only some 7.2% were active in any assay of this set; here they are far more common.
# HCV inh: blocks hepatitis C virus | Huh7.5.1 HCVcc-Cre infection, luciferase reporter, 44 h | 3.4% of 340,000 active | AID 651820 | Potency, µM (series often up to 41.8 µM), for inactives: top-dose activity change, negative = inhibition, usual class: inhibitors
#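 Cells (1,000/well) were plated 4 h before compound, then infected with HCVcc-Cre virus (~0.5 moi). After 44 h further culture, infection was read as luciferase luminescence following a 15 min substrate incubation at room temperature.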
# FMDV inh: blocks foot and mouth disease virus. 1.2% of 410,000 active. Potency, µM (series often up to 57.9 µM), for inactives: at the highest dose activity change, negative = inhibition, usual class: inhibitors. FMDV antiviral cell-based qHTS; calls by dose curve; tested in HEK293T cells; also: read-out not given here; nearly all actives have a fitted effect of over 45% in size
# RE007 growth inh: less growth of the S. pombe RE007 Vpr strain. S. pombe RE007 Vpr strain, BacTiter-Glo ATP luminescence, 24 h. Potency, µM (series often up to 92.2 µM), inactives show at the top dose activity change, negative = less growth, actives largely listed as inhibitors. 0.21% of 360,000 active. AID 651644; active = well fitted falling curve with a large enough effect; inconclusive = small, poorly fitted or top-dose-only effect; inactive = no such curve, though single readings can be large or run the other way; also: nearly all actives have a fitted effect of over 50% in size
#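 Fission yeast RE007 carrying one integrated HIV-1 vpr copy, seeded at OD 0.01 in PMG+AL medium with 23 nL pinned compound. Grown 24 h at 30 degrees; viability read by BacTiter-Glo luminescence after 5 min.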
# LASV entry inh: Lassa virus entry inhibition. 1.2% of 300,000 active. Potency, µM (titrated, usually from 37.9 µM), without a hit: top-dose activity change, negative = inhibition, actives largely listed as inhibitors. Lassa virus pseudotype entry inhibition, cell reporter; calls by dose curve; tested in HEK293 cells; also: nearly all actives have a fitted effect of over 50% in size
# MARV entry inh: Marburg virus entry inhibition. Marburg virus pseudotyped entry inhibition, cell reporter. Potency, µM (doses to about 37.8 µM), without a hit: at the highest dose activity change, negative = inhibition, actives largely listed as inhibitors. 1.8% of 300,000 active. AID 540276; calls by dose curve; tested in HEK293 cells
# Sm TGR block: S. mansoni TGR enzyme inhibition | Q962Y6 | purified TGR, DTNB reduction, TNB absorbance 405 nm | Potency, µM (highest dose often 114 µM), inactives show at the highest dose activity change, negative = inhibition, hits mostly inhibitors | 3% of 360,000 active; also: nearly all actives have a fitted effect of over 60% in size
#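 TGR 20 nM + NADPH 100 uM (dispensed conc.), cpd preinc 15 min RT; start with NADPH (500 uM addition) then DTNB (15 mM addition). Kinetic TNB absorbance, 405 nm filter. Four-parameter Hill fit across titration.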
# Starred values were filed as active, the others as inactive; ? = inconclusive; . = no result given; [ ] = another dose, or the depositor's remark. Unless noted, calls follow the shape of the dose curve; as a rule, active = well fitted curve in the direction sought with a large enough effect; inconclusive = small, poorly fitted or top-dose-only effect, or another doubt; inactive = no such curve, though single readings can be large; an effect the other way counts as inactive or inconclusive. % is scaled to controls: 0 for no effect and ±100 for the full control effect; potency is read from the fitted curve at half-maximal effect.
SMILES,HCV inh,FMDV inh,RE007 growth inh,LASV entry inh,MARV entry inh,Sm TGR block
C=CCN1c2ccccc2[C@]23CCC(=O)N(CCc4ccccn4)C2=NC(C(=O)OC)=C(C(=O)OC)[C@H]13,.,.,.,.,4.2%[14.2 µM],.
Cc1cc(/C=C2\C(=O)NC(=S)N(C)C2=O)c(C)n1C1CCCCC1,21.6%,-2.3%,-1.6%,15.3%,?,-22.1%
CNC(=O)c1nc(C)c(C2(C)CC(c3ccccc3)=NO2)s1 (centres undefined),12.2%,-9.4%,1.8%,.,.,9.9%
C=CCN1C(=O)/C(=C\c2ccco2)C(C(=O)OC)=C1C,?,-3.6%,-14.8%,3.1%,0.6%,39.8µM*
Cc1ccc(-c2cc(C(=O)NC3CCCC3)no2)cc1,12.0%,16.9%,24.7%,-12.1%[46.1 µM],10µM*,1.3%
C=CCn1c(O)c(C=NCCN2CCNCC2)c(=O)[nH]c1=O,4.2%,0.1%,18.2%,-2.4%,-8.3%,0.0%
COc1cc(NC(=O)CN2c3cccc4cccc(c34)S2(=O)=O)cc(OC)c1OC,11.2µM*,?,-21.3%,-3.1%,?,13.2%
CC(C)CCOc1ccc(C2N=C(N)Nc3nc4ccccc4n32)cc1 (centres undefined),.,-20.5%,.,1.4%[46.1 µM],?,-6.8%
CC(C)(C)c1cc(CCC(=O)N2CCNCC2)c(C(C)(C)C)cc1O,?,-17.4%,14.6%,-23.5%,14.6µM*,-29.8%
O=C(NCc1cccc(Cl)c1)C1CCN(C(=O)c2sccc2-n2cccc2)CC1,.,-25.8%,.,.,-0.4%[46.1 µM],5.7%
CCCc1noc(-c2ccc(N3CCCCC3)c([N+](=O)[O-])c2)n1,.,8.2%,.,11.1%[46.1 µM],-1.8%[46.1 µM],1.9%
CCCCCOC(=O)c1[nH]c2c(c1C)C(=O)CC(c1ccco1)C2 (centres undefined),?,?,3.5%,?,0.461µM*,?
O=C1c2cccnc2C(Nc2ccccc2)N1Cc1ccco1 (centres undefined),-6.7%,1.8%,-8.8%,0.2%,-6.3%,25.1µM*
Cc1ccc2c(c1)N=C(c1ccccc1)CC(C(Cl)Cl)=N2,?,13.4%,-12.9%,?,?,15.8µM*
CN1CN(c2ccccc2)C2(CCN(CCCSc3ccccc3NC(=O)/C=C/c3ccccc3)CC2)C1=O,35.5µM*,0.0%,0.0%,?,?,.
CCN(CC)CCNC(=O)c1ccc(CSc2nc3ccncc3n2Cc2cccc(F)c2)cc1,.,3.9%,.,24.1%[46.1 µM],-8.7%[46.1 µM],-2.2%
Nc1ncnc(Sc2ncccn2)c1[N+](=O)[O-],?,31.6µM*,-19.1%,.,.,2.51µM*
C/C(=N\Nc1ccc(S(N)(=O)=O)cc1[N+](=O)[O-])c1ccccc1O,-9.1%,-3.1%,0.7%,-21.7%,-24.2%[46.1 µM],-1.5%
CC(C)CCNC(=O)CCCOc1cc(=O)n(C)c2ccccc12,15.7%,-13.9%,18.9%,-9.8%,-5.2%,12.3%
CN1CCN(c2ccc(NC(=S)NC(=O)c3cccc4ccccc34)cc2)CC1,11.2µM*,12.0%,-8.8%,.,.,-25.1%
Cc1ccc(NC(=O)O/N=C/c2c(C)nn(C(C)(C)C)c2C)cc1Cl,-10.0%,0.0126µM*,2.5%,?,?,-3.1%
CCCCNC(=O)C(C1CCCCC1)N(CCN(C)C)C(=O)CCCN1C(=O)NC(c2ccc(-c3ccccc3)cc2)C(C(=O)OCc2ccccc2)=C1C (centres undefined),10µM*,.,.,.,.,.
O=S(=O)(c1cccc2ccccc12)N1CCN(c2ccc(Cl)c(Cl)c2)CC1,.,-16.2%,.,?,?,8.0%
CCOC1(c2ccccc2)CC1C(=O)N/N=C/c1cccc([N+](=O)[O-])c1 (centres undefined),11.2µM*,?,-3.6%,.,.,-34.5%
Cc1ccc(CN2CCSc3ccc(C(=O)NCCCN4CCOCC4)cc32)cc1,-21.1%,-5.1%,-4.3%,.,.,2.0%
SMILES,HCV inh,FMDV inh,RE007 growth inh,LASV entry inh,MARV entry inh,Sm TGR block
COCCn1ccc2c(OCC(=O)Nc3cc(OC)ccc3OC)cccc2c1=O,?,-40.5%,-0.7%,?,?,-4.7%
Cc1nc(NCCc2cnc[nH]2)c2oc3ccccc3c2n1,-1.2%,.,4.1%,10.6%,2.2%,-5.1%
COC(=O)c1[nH]c2c(c1C)C(=O)CC(c1cc(OC)c(OC)c(OC)c1)C2 (centres undefined),10µM*,?,-1.4%,.,.,0.0%
O=c1c2ccccc2nc(-c2ccccc2)n1O,7.9%,-10.9%,?,.,.,.
Cc1noc(C)c1-c1cncnc1N(C)Cc1ccco1,.,-8.3%,.,.,.,.
c1ccc(C2(CN3CCNC[C@@H]3CC3CCCCC3)CC2)cc1,22.4µM*,-27.5%,2.0%,.,.,.
O=C(CCCOc1ccc(Cl)cc1Cl)Nc1ccccc1C(=O)O,8.4%,-13.7%,10.4%,?,3.16µM*,6.3%
Cc1ccc(N=Nc2c(N)[nH]n3c(=O)cc(-c4ccccc4)nc23)cc1,12.6µM*,-10.1%,8.3%,0.8%,?,-9.3%
COc1cc(C(O)C(=O)O)ccc1O (centres undefined),19.6%,-20.1%,-2.3%[18.4 µM],?,7.5%,10µM*
Cc1csc(=Nc2cccnc2)n1Cc1ccco1,0.562µM*,-23.2%,20.5%,?,22.0%[46.1 µM],-26.2%
Cn1c(Oc2ccc(Cl)cc2)nc2c1c(=O)n(Cc1ccc(F)cc1)c(=O)n2C,.,15.8µM*,.,1.0%[46.1 µM],1.1%[46.1 µM],-0.9%
CC(=O)N1CCCc2cc(S(=O)(=O)N3CCC(C(=O)Nc4cccc(Cl)c4C)CC3)ccc21,.,0.0%,.,2.9%[46.1 µM],.,-2.6%
CCOC(=O)C(=Cc1ccc(N(C)C)cc1)C(=O)c1ccccc1,.,?,-0.8%,.,.,.
O=c1oc2ccccc2cc1-c1nc2ccccc2o1,26.8%,20.2%,?,-17.1%,10.2%,0.3%
Cc1sc(NC(=S)NC(=O)c2ccco2)c(C#N)c1C,-2.8%,-10.3%,8.2%,4.2%[46.1 µM],?,3.98µM*
O=C(Nc1ccc(Br)cc1Br)Nc1cccc2[nH]c([C@@H]3O[C@H](CO)[C@@H](O)[C@H](O)[C@H]3O)nc12,.,-17.0%,11.0%[18.4 µM],.,.,.
NC(N)=N/N=C/c1ccc(Cl)c(Cl)c1,1.6%,-23.0%,14.7%,?,?,3.6%
O=C(CC(c1ccco1)C1CCCCC1=O)c1ccco1 (centres undefined),1.1%,-4.1%,11.6%,9.9%,2.2%,50.1µM*
O=C(ONC(=O)C1C2C=CC(C2)C1C(=O)NOC(=O)c1ccccc1)c1ccccc1 (centres undefined),?,-23.5%,?,7.94µM*,3.98µM*,.
CCCCCCN(C(=O)CCCCCN1C(=O)NC(c2ccc(-c3ccccc3)cc2)C(C(=O)OCc2ccccc2)=C1C)C(C)C(=O)NCCCC (centres undefined),-6.1%[8.37 µM],.,.,?,?,-6.5%
COc1cc2c(cc1OC)C(C)N(C(=O)c1cc3ccccc3o1)CC2 (centres undefined),10µM*,?,-17.6%,?,-26.8%,5.2%
CC(C)n1c(=O)c2ccccc2n1Cc1cn(Cc2cccnc2)nn1,.,-5.1%,-6.8%,.,.,.
c1csc(-c2nnc(NC3CCCCC3)c3ccccc23)c1,?,39.8µM*,-11.5%,-16.6%,?,-7.3%
CCn1nc(C)cc1C(=O)Sc1ccc(Cl)cc1Cl,3.5%,?,?,14.9%,2.2%[46.1 µM],3.55µM*
